# This is a sample that favours compounds with a hit; in the whole collection about 19% have one here.
# KB-V1 cytotox – qHTS assay for MDR1-selective chemotherapeutics: Primary screen using the drug-selected MDR subline cells KB-V1; 400,000 tested, 3.4% active; KB-V1 MDR cells viability, CellTiter-Glo, 72 h; AID 1347076, 2019; Potency, µM (titrated, usually from 46.1 µM), actives largely listed as cytotoxic; also: nearly all actives have a fitted effect of over 60% in size
#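 Drug-selected KB-V1 cells, grown in DMEM lacking phenol red with 10% FBS, receive compound titrations; after three days at 37 degrees C, surviving cell ATP is quantified by CellTiter-Glo luminescence and responses normalized and curve-fitted.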
# TDP1 cell noCPT – qHTS for Inhibitors of human tyrosyl-DNA phosphodiesterase 1 (TDP1): qHTS in cells in absence of CPT. DT40 Tdp1-/- hTDP1 cells, no CPT, ATP luminescence, 48 h. Potency, µM (doses to about 46.2 µM), without a hit: top-dose activity change, negative = growth inhibition, hits mostly inhibitors. 420,000 tested, 15% active; also: nearly all actives have a fitted effect of over 55% in size
#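 Camptothecin absent (DMSO only). Human TDP1-complemented DT40 knockout cells, 400 cells/well, 37 °C for minimum 48 hr; ATP measured via CellTiter-Glo, 30 min dark incubation, luminescence.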
# HT1080 IDH1KD tx – qHTS for induction of synthetic lethality in tumor cells producing 2HG: qHTS for the HT-1080-IDH1KD cell line; 360,000 tested, 2% active; Potency, µM (series often up to 46.1 µM), without a hit: top-dose activity, negative = toxicity, actives largely listed as cytotoxic; HT-1080 IDH1 knockdown viability, ATP luminescence, 48 h;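 also: 0% = DMSO wells and -100% = cell-free medium wells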
#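 HT-1080-IDH1KD cells (IDH1 knocked down), 750/well in RPMI with 5% FBS, treated with compound 48 h at 37 degrees C. Viability by CellTiter-Glo luminescence, normalised to DMSO and no-cell wells; concentration-response curves classed.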
# KB-3-1 cytotox – qHTS assay for MDR1-selective chemotherapeutics: Primary screen using the parental adenocarcinoma cell KB-3-1 | KB-3-1 viability, CellTiter-Glo ATP luminescence, 72 h | Potency, µM (highest dose often 46.1 µM), hits mostly cytotoxic | 400,000 tested, 1.4% active | AID 1347075, 2019; also: nearly all actives have a fitted effect of over 60% in size
#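 Cytotoxicity in the drug-sensitive parental line KB-3-1 was scored as loss of CellTiter-Glo luminescence following 72 h incubation with compound. Values come from curve fitting of normalized concentration-response data.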
# DT40 TDP1 CPT – qHTS for Inhibitors of human tyrosyl-DNA phosphodiesterase 1 (TDP1): qHTS in cells in presence of CPT; chicken DT40 Tdp1-/-;hTDP1 cells + 20 nM CPT, ATP luminescence, 48 h; Potency, µM (highest dose often 46.2 µM), for inactives: top-dose activity change, negative = growth inhibition, hits mostly inhibitors; 420,000 tested, 12% active; also: nearly all actives have a fitted effect of over 55% in size
#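 Cell growth measured by CellTiter-Glo luminescence after a minimum 48 h, 37 C compound exposure with 20 nM CPT in Tdp1-knockout DT40 cells stably expressing hTDP1, seeded 400/well; qHTS titration format.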
# HT1080NT lethal – qHTS for induction of synthetic lethality in tumor cells producing 2HG: qHTS for the HT-1080-NT fibrosarcoma cell line; HT-1080-NT fibrosarcoma viability, CellTiter-Glo ATP luminescence, 48 h; Potency, µM (doses to about 46.1 µM), for the others: at the highest dose activity, negative = less viability, actives largely listed as cytotoxic; 360,000 tested, 1.6% active;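 also: NT is the 2HG producing partner of a matched IDH1 knockdown line; 0% = DMSO-treated cells and -100% = media-only wells without cells; nearly all actives have a fitted effect of over 55% in size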
#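 750 cells/well, RPMI + 5% FBS; 2 h settle, compound pin-transfer, 48 h at 37 degrees C. CellTiter-Glo 10 min RT, luminescence. Normalized to DMSO and media-only wells.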
# The depositor's hits bear a star; i = inactive; u = inconclusive; x = no result shown. Calls follow the shape of the dose curve; as a rule, active = well fitted curve in the direction sought with a large enough effect; inconclusive = small, poorly fitted or top-dose-only effect, or another doubt; inactive = no such curve, though single readings can be large; an effect the other way counts as inactive or inconclusive. Unless noted, % is scaled to controls: 0 for no effect and ±100 for the full control effect; potency is read from the fitted curve at half-maximal effect.
SMILES,KB-V1 cytotox,TDP1 cell noCPT,HT1080 IDH1KD tx,KB-3-1 cytotox,DT40 TDP1 CPT,HT1080NT lethal
Cc1ccc(N(CC(=O)NCCSCc2ccco2)S(=O)(=O)c2ccc(C)cc2)cc1,u,u,-20%,i,-15%,-5%
COc1ccc(NC(=O)/C(C#N)=C/c2ccc(C)o2)cc1,i,u,x,i,-23%,x
CCN(CC)S(=O)(=O)c1cccc(-c2nnc(SC(C)C(=O)NCCC3=CCCCC3)o2)c1 (stereo not given),10µM*,26µM*,-10%,u,u,-1%
O=C(N/N=C/c1ccco1)c1cc(-c2ccncc2)nc2ccccc12,i,7.3µM*,u,u,7.3µM*,u
COc1ccc(C(C(=O)NC2CCCCC2)N(Cc2ccco2)C(=O)c2snc(C(N)=O)c2N)cc1 (stereo not given),16µM*,u,-1%,u,u,-3%
CC1Nc2nc(N(C)C)[nH]c(=O)c2NC1C (stereo not given),i,u,19%,i,26µM*,19%
Cc1ccc(OCCCCN2CCC(C)CC2)cc1,i,-17%,15%,i,3%,3%
CCc1c(C)nc2c(-c3ccccc3)c(-c3ccccc3)[nH]n2c1=O,i,2.1µM*,3%,i,2.3µM*,17%
CCN(CC)C(=O)CSc1nc2ccsc2c(=O)n1CCCC(=O)NCCc1ccc(S(N)(=O)=O)cc1,i,29µM*,6%,i,4.1µM*,3%
O=C(NCc1ccc(F)cc1F)[C@@H]1CCCN1C(=O)[C@@H]1CCCN1,i,-10%,-5%,i,-16%,4%
COCCCn1c(=O)/c(=C\c2ccccc2OC(C)C)s/c1=C(/C#N)C(=O)Nc1ccc(C(=O)O)cc1,i,15µM*,-21%,i,u,-12%
Nc1nc(SCC(=O)NCc2ccccc2)[nH]c(=O)c1NC(=O)c1ccccc1F,i,u,4%,i,-17%,5%
CCOC(=O)c1[nH]c(COC(=O)CCOc2ccccc2OC)c(C(=O)OCC)c1C,i,-7%,4%,i,-21%,-1%
COc1ccccc1Nc1nnc(SCc2nnc(-c3cc(OC)c(OC)c(OC)c3)o2)s1,u,21µM*,-7%,i,21µM*,-1%
CC1=Nc2cc(C(=O)NC3CCCC3)ccc2Sc2ccc(Cl)cc21,3.7µM*,0.58µM*,x,3.3µM*,0.82µM*,x
CN(c1ccccc1)c1ncccn1,i,-16%,0%,i,-9%,12%
COc1ccccc1/C=C/C=N/N1CCN(Cc2ccccc2)CC1,i,-28%,19%,i,12%,22%
C#CCNC(=O)C1=C[C@@H](c2ccc(Br)cc2)[C@H](CCCO)[C@@H](OCC)O1,i,15µM*,-2%,i,15µM*,-6%
CCCc1cc2c(=O)c(-c3ccc4c(c3)OCCO4)c(C)oc2cc1OS(C)(=O)=O,i,23µM*,u,i,18µM*,u
O=[N+]([O-])c1cccc(-c2n[nH]c(=S)n2Cc2ccccc2)c1,i,u,2%,i,-18%,11%
COc1ccc(C(=O)NCCC(=O)N2CCC3(CC2)NCCc2[nH]cnc23)cc1,i,-25%,-1%,i,u,27%
CCc1nc2ccccc2n2c(-c3ccc(C)cc3)c3c(=O)n(C)c(=O)n(C)c3c12,i,u,x,i,u,x
O=C(NCc1cccc(F)c1)Nc1nnc([C@@H]2C[C@H](O)[C@@H](CO)O2)s1,i,-2%,u,i,8%,11%
COc1ccc(S(=O)(=O)NCc2cccnc2)cc1NC(=O)c1ccccc1,i,-18%,6%,i,-6%,2%
CCc1[nH]nc(C(=O)N2CCCC(C(=O)c3cccc(OC(C)C)c3)C2)c1C (stereo not given),i,16µM*,-9%,u,u,-13%
SMILES,KB-V1 cytotox,TDP1 cell noCPT,HT1080 IDH1KD tx,KB-3-1 cytotox,DT40 TDP1 CPT,HT1080NT lethal
O=C(O)CCC(=O)OCCCc1cc2ccccc2c(=O)o1,i,-6%,6%,u,-14%,-1%
CCOCCCNC(=O)c1cc2c(-c3ccc(Cl)cc3)nn(C)c2s1,i,u,u,i,u,-1%
COc1cccc(Oc2nc(N)ncc2[N+](=O)[O-])c1,i,-18%,0%,i,-19%,-1%
Cc1ccc2nc(-c3ccc(NC(=O)C(F)(F)F)cc3)sc2c1,i,u,x,u,-18%,x
CN(C)c1ccc(CNC(=O)C2(C)Cc3c(-c4ccc(N(C)C)cc4)ccnc3O2)cc1 (stereo not given),i,18µM*,u,u,u,u
Cc1ccccc1Cc1c(C)nc2c(C(=O)NCc3ccc4c(c3)OCO4)cnn2c1C,18µM*,u,2%,i,18µM*,-11%
COc1ccc(C(=O)NC(C)C2CC3CCC2C3)c(OC)c1 (stereo not given),i,21µM*,0%,i,23µM*,8%

# High-throughput results as filed in PubChem BioAssay.
